# Bioassay records from PubChem BioAssay.
# These entries were drawn from the full list.
# aSyn 5UTR act: Activators via SNCA 5'UTR binding, MLPCN. alpha-synuclein 5'UTR reporter, activators screen. activity score, % (tested at 7.5 µM), hits read low. 7.1% of 300,000 active. AID 1814; in the data active = activity score below about -60%
# Numbers stand for hits; n = inactive.
SMILES,aSyn 5UTR act
CC(C)C(=O)Nc1ccc(NC(=O)c2ccccc2Cl)nc1,-115.0
Cn1cccc1C(=O)OCc1cc(Cl)cc2c1OCOC2,-80
COC(=O)c1c(-c2ccccc2)csc1NC(=O)c1c(-c2ccccc2)noc1C,n
O=C(Nc1nc2ccc(F)cc2s1)C1=NN(c2ccccc2)C(=O)CC1,-97.3
COC(=O)c1ccc2[nH]c(C(C)(C)O)c(C)c2c1,-93.7
Cc1c(OCc2ccccc2)cccc1OCc1ccccc1,-71
COc1ccc(-c2nnc(SCc3nc4ccccc4c(=O)[nH]3)o2)cc1,-70
O=C(CCc1ccccc1)NC(c1cccs1)c1cc(Cl)c2cccnc2c1O (stereo not given),n
O=C(Nc1nc2c(Cl)cccc2s1)c1ccc(Br)o1,-131
COc1cc(C=O)ccc1OCCSc1ccc(Cl)cc1,-87
C=CCSc1n[nH]c(-c2ccccc2)n1,-100.3
CCOc1ccc(OCc2cccc(C(=O)O)c2)cc1,n
Cc1cccc(OCc2cc(-c3ccccc3)no2)c1C,-112.3
COc1ccc(-c2cc(=NC(CC(C)C)C(=O)O)c3cc(C)ccc3o2)cc1 (stereo not given),-153
Cc1ccc(C2CCN(C(=O)Nc3ccccc3)C2)cc1 (stereo not given),-151.2
C=CCNC(=O)c1ccc(-c2nc(-c3ccccc3)cs2)cc1,-102
Cc1occc1C(=O)N/N=C/c1cccs1,-82.0
CCOC(=O)Nc1ccc2c(C)cc(=O)oc2c1,-178
CCNC(=S)N/N=C/c1cc(C)n(-c2ccc(Cl)cc2)c1C,-125
O=C(COc1ccc(Cl)cc1)Nc1ncccn1,-99
CC(=O)c1sc(NC(=O)COc2ccccc2)nc1C,-108.9
COC(=O)c1ccc(NC(=S)Nc2ccccc2)cc1,-131
CCn1c(O)c(/C=C2\C=Nc3ccccc32)sc1=O,-245
S=C(N/N=C/c1ccc(Cl)c(Cl)c1)Nc1ccccc1Cl,-80.8
Cc1cc(OCCN2CCOCC2)ccc1Cl,-75.9
SMILES,aSyn 5UTR act
O=C(Nc1ccccc1)c1ccc(C(=O)Nc2ccccc2)nc1,-182
CC(/C=N/NC(=O)Cc1cccs1)=C\c1ccco1,-98
CSC1CCCCC1(O)CSc1nc2c(cc1C#N)CCCC2 (stereo not given),n
CCOc1ccc(OCc2ccc(C(=O)N(CC)CC)cc2)cc1,-155
O=[N+]([O-])c1ccc(-c2ncc(-c3ccc(Br)cc3)o2)cc1,-195
Cc1[nH]n(C(N)=S)c(=O)c1N=Nc1ccc(Br)cc1,-90
CC(=O)Nc1ccc(-c2cn3ccsc3n2)cc1,-71.3
COc1ccc(C2c3ccc4ccccc4c3Oc3ncn(CCN4CCOCC4)c(=N)c32)cc1OC (stereo not given),n
COc1ccc(/C(N)=N/OC(=O)CC2CCCCC2)cc1,-111.3
Oc1ccccc1-c1cc(-c2ccccc2)no1,-133
COc1cccc(-c2nnc3sc(-c4ccccn4)nn23)c1,-103
Cc1ccccc1Nc1nc2ccccc2s1,-220
Cc1cc(-c2ccccc2)nc(N/N=C/c2ccccc2F)n1,-159.9
O=C(Nc1ccc(F)cc1Cl)c1ccc2c(=O)n3c(nc2c1)CCCCC3,-144
COc1c(OC(C)=O)ccc(/C=C/c2ccc3ccccc3n2)c1[N+](=O)[O-],-209
c1ccc2[nH]c(CSc3nccs3)nc2c1,-79
Cc1cc(Cl)c2oc(C(=O)NCCC3CCCCO3)c(C)c2c1 (stereo not given),-62.9
CN(C)/C=C(\C#N)C(=O)Nc1ccccc1,-73
Cc1ccccc1N=Nc1ccc(O)c2ncccc12,n
Cc1ccc(C)c(OCCn2nnc3ccccc32)c1,-70
O=C(Nc1ccc2[nH]ncc2c1)c1ccccc1,-81
O=c1cc(-c2ccccc2Cl)oc2c(Br)ccc(O)c12,-130
CC(C)n1c(/C=C/c2ccccc2)nc2ccccc21,-117.8
COc1ccc(NC(=O)c2cn(-c3ccccc3)nc2-c2cc3ccccc3o2)cc1,-70.8
Cc1cc(C)n(-c2nnc3c4ccccc4n(C)c3n2)n1,-68.9
SMILES,aSyn 5UTR act
CN1C(c2ccc(F)cc2)=CS/C1=C(/C#N)c1nnc(N2CCOCC2)n1-c1ccccc1,-74
COCCCNC(=S)N/N=C/c1ccc(N(C)C)cc1Cl,-107
COc1ccccc1C(=O)N=c1sc2c(C)ccc(OC)c2n1C,-80
Nc1c(C(=O)Nc2ccc3c(c2)OCCO3)nnn1Cc1cccc(Cl)c1,-153
Cc1cc(C)c2oc(-c3cccc(N)c3)nc2c1,-131.9
Cc1cccc(NCc2ccc(N(C)C)cc2)n1,-72
Cc1cc(C)c2c(NC(=O)CCl)nn(C)c2n1,-65
Cc1c(NC(=O)c2ccc(-c3ccccc3)cc2)cccc1C(=O)O,-85
CC(C)(C)C1CCc2c(sc(NC(=O)c3ccncc3)c2C(N)=O)C1 (stereo not given),-131
CC1CCc2c(sc3ncn(CCO)c(=O)c23)C1 (stereo not given),-116
CC(Cc1cccs1)NC(=O)c1cccs1 (stereo not given),-80.1
O=C(N/N=C/c1ccc(Sc2nc3ccccc3s2)c([N+](=O)[O-])c1)c1ccccn1,-75
CNC(=O)c1ccc(-c2cc(C(F)(F)F)nn2C)s1,-142.0
CN(C)c1ccc(/C=C/C(=O)c2ccccc2)cc1[N+](=O)[O-],-195
Cc1ccc(Oc2ccc(NC(=O)c3ccco3)cc2)cc1,-123.2
COc1ccc(CNC(=O)Cc2cccs2)cc1,-70
COc1ccc(C(=O)Nc2ccc(C(F)(F)F)n(C)c2=O)cc1,-151
COc1cccc(Cn2c(NCc3cccnc3)nc3c2c(=O)n(C)c(=O)n3C)c1,n
Cc1nn2c(-c3ccccc3)ccnc2c1-c1ccccc1,-139.5
CC1CCN(C(=O)CCc2nnc(-c3ccccc3)o2)CC1,-106
COc1ccc(CNC(=O)CSc2ccsc2[N+](=O)[O-])cc1,-117
C1CCN=C(Nc2nc3c(s2)CCCC3)CC1,-138.9
COc1cccc(-c2nn(-c3ccccc3)cc2CO)c1,-127
CSc1nc(N)nc(SCC(=O)Nc2cccc(F)c2)c1C#N,-73
O=C(Nc1cccnc1)c1ccc(CSc2ccccc2)cc1,-115
SMILES,aSyn 5UTR act
Cc1ccc2[nH]c(=O)c(-c3nc4ccccn4c3NCc3ccco3)cc2c1,-100
CC(=O)c1cccc(NC(=O)C(=O)Nc2cccc3ccccc23)c1,-195
O=C(N/N=C\c1c(O)ccc2ccccc12)c1ccc(O)cc1,n
O=c1c2c3c(sc2nc2sc(C4CC4)nn12)CCCC3,-130
CC(C)(C)C(=O)Nc1nc2ccc(S(C)(=O)=O)cc2s1,-112.1
CSc1ccc(/C=N/NC(=O)c2ccc(O)cc2)cc1,-117
c1ccn(-c2ccc(N3CCOCC3)cc2)c1,-125
Oc1ccc(O)c(-c2cnns2)c1,-71
Cc1ccc2oc(-c3cccc(NC(=S)NC(=O)c4cccs4)c3)nc2c1,-152.8
Cn1c(SCc2ccc(Br)cc2)nnc1-c1ccccn1,-93
O=C(Nc1ccc(Cl)cc1)c1ccc2c(c1)OCO2,-84
Cc1cccc(NC(=O)/C(C#N)=C/c2ccccc2O)n1,-140
COc1ccccc1C(=O)Nc1nnc(SCC(=O)NCc2ccco2)s1,-67
Cc1cccc(-c2noc(C3CCCCC3)n2)c1,-150
Cc1cc(C)n(-c2nncc(-c3ccccc3)n2)n1,-76
COc1cc(NC(=O)CN2CCC(C)CC2)c(C)cc1[N+](=O)[O-],-82
